This note sets out measurements from PubChem BioAssay (NCATS).

Records with an inconclusive call do not appear. Where a call stands in place of a potency, no number is given. Active and inactive are the calls of the source. Calls come from the whole dose curve; as a rule, active = well fitted cell-killing curve with a large enough effect; inconclusive = small, poorly fitted or top-dose-only effect; inactive = flat fitted curve, though single readings scatter.

This assay is described as follows: qHTS of pediatric cancer cell lines to identify multiple opportunities for drug repurposing: Primary screen for control Hh wild type fibroblast cells (AID 1347106).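 Note: a drop in luminescence marks cytotoxicity and a rise apparent proliferation; nearly all actives have a fitted effect of over 55% in size.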 As to conditions: Hh wild-type fibroblast viability, CellTiter-Glo luminescence, 48 h; series mostly up to 46 µM. From the text: Drug repurposing or repositioning has been offered as a strategy for drug development in oncology programs. This approach has special potential for childhood cancers and other rare or orphan diseases, where the expected return on new drug development has been a disincentive to pharmaceuticals.
In this project we exploit the poly-pharmacology of drugs to discover new indications via phenotypic screening of a panel of 19 well-characterized cell lines derived from solid tumors seen in children and adolescents. The goal is to identify approved drugs with previously unrecognized anticancer properties that has the potential to reveal new mechanisms and biological processes involved in carcinogenesis or drug resistance. We employed a titration-based paradigm (quantitative high-throughput screening or qHTS), where all compounds were tested at multiple concentrations for their effect on cell viability. Concentration-response curves (CRCs) were derived directly from the primary screen, and both potency and efficacy values were used to identify compounds with robust bioactivity profiles. We screened the NIH Chemical Genomics Center (NCGC) Pharmaceutical Collection (NPC) and Mechanism Interrogation Plate (MIPE) small molecule collections of approved and investigational compounds against these cell lines; and measured metabolically active cells after 48 hours of compound treatment as a proxy for cell viability.
Assay Submitter: Nathalia J. Martinez, National Center for Advancing Translational Sciences, National Institutes of Health, Rockville, MD, USA; email: natalia.martinez@nih.gov
[1] Shen, M et al. Quantitative high-throughput phenotypic screening of pediatric cancer cell lines identifies multiple opportunities for drug repurposing. Oncotarget 2017 Dec 19;9(4):4758-4772. PMID 29435139.
The cells were obtained from University of North Carolina (UNC), Pediatric Preclinical Testing Program (PPT), and Coriell Institute (CI).
qHTS cell viability assay:
Cells were assayed in growth media at a density of 500-1,000 cells/well. Five microliters of cells were dispensed into 1,536-well, white, solid-bottom, TC-treated plates (Greiner Bio One) using a multidrop dispenser and incubated at 37 degrees C, 5% CO2, under a humidified atmosphere for 5 hours. Twenty-three nanoliters of compounds and controls (neutral control DMSO or positive control bortezomib at final concentration of 2.3 µM) were subsequently transferred by Kalypsys pintool. For primary screens, the MIPE collection was tested at 11-point dilutions (final concentrations range from 0.78 nM to 46 µM) and the NPC collection at 8-point dilutions (final concentrations range from 0.59 nM to 46 µM). Compounds tested in follow-up screens were assayed at 11-point dilutions. Cells were incubated for 48 hours, followed by addition of 3 µL of CellTiter-Glo (Promega). After a 15 min incubation at room temperature, samples were analyzed for luminescence intensity using a ViewLux High-throughput CCD imager equipped with clear filters.
A general note: In qHTS, concentration-response curves come from the screen itself.
Consider `CCC1(c2cnc[nH]2)Cc2ccccc2C1`, for which the Potency entry was “inactive”.
As for `Cn1c(=O)c2c(ncn2CC(=O)O)n(C)c1=O`, the Potency entry was “inactive”.
As for `O=C(Nc1ccc(S(=O)(=O)N2CCOCC2)cc1)c1cc(Cl)ccc1NS(=O)(=O)c1ccc(Cl)s1`, the entry is “inactive”.
Next, `O=C(O)c1ccccc1S`: “inactive”; `O=P(O)(O)OCC(O)CO` (stereo not given): “inactive”; `CCN(CC)CC(=O)OCC(=O)[C@@]1(O)CC[C@H]2[C@@H]3CCC4=CC(=O)CC[C@]4(C)[C@H]3[C@@H](O)C[C@@]21C`: “inactive”.
Next, `Nc1ncnc2nc[nH]c12`: “inactive”; `CCC(=O)Oc1ccc2c(c1)CC[C@@H]1[C@@H]2CC[C@@]2(C)[C@H]1C[C@@H](OC(=O)CC)[C@@H]2OC(=O)CC`: “inactive”.
In the case of `Cc1ccc(C(C)OC(=O)C2(C)CCC(C(=O)O)C2(C)C)cc1` (stereo not given), the Potency result was “inactive”.
Turning to `CO/N=C(/C(=O)N[C@@H]1C(=O)N2C(C(=O)O)=C(Cn3nnc(C)n3)CS[C@H]12)c1csc(N)n1`, the Potency result is “inactive”.
`CC(=O)Nc1c(I)c(NC(C)=O)c(I)c(C(=O)O)c1I`: the Potency entry was “inactive”.
For `CC[N+](CC)(CC)CCOC(=O)C(C1CCCC1)C1CCCC1`, the Potency entry is “inactive”.
As for `COC(=O)C1=C(C)NC(C)=C(C(=O)OCCc2ccc(N3CCN(C(c4ccccc4)c4ccccc4)CC3)cc2)C1c1cccc([N+](=O)[O-])c1` (stereo not given), the entry is “inactive”; as for `CCN(CC)C(=O)C1CN2CCc3cc(OC)c(OC)cc3C2CC1OC(C)=O` (stereo not given), “inactive”.
Next, `Cc1cccc(N(C)C(=S)Oc2ccc3c(c2)CCC3)c1`: “inactive”; `COc1cc2c(cc1OC)C(=O)CC2`: “inactive”.
With `O=C1[C@@H]2[C@H]3CC[C@H](C3)[C@@H]2C(=O)N1CCCCN1CCN(c2ncccn2)CC1`, the Potency entry was “inactive”.
Next, `O=C(O)CCCC[C@@H]1SC[C@@H]2NC(=O)N[C@@H]21`: “inactive”; `O=C(CCOCCOCCOCCOCCC(=O)Nc1c(I)cc(I)c(C(=O)O)c1I)Nc1c(I)cc(I)c(C(=O)O)c1I`: “inactive”.
As for `C=CC[N+]1([C@H]2C[C@H]3[C@@H]4CC[C@H]5C[C@H](OC(C)=O)[C@@H](N6CCCCC6)C[C@]5(C)[C@H]4CC[C@]3(C)[C@H]2OC(=O)CC)CCCCC1`, the entry is “inactive”; as for `CCN1CCN(c2cc(-c3ccc(F)cc3)c3c(n2)CCCCCC3)CC1`, “inactive”; as for `O=C(O)Cn1c(=O)n(Cc2ccc(Br)cc2F)c(=O)c2ccc(Cl)cc21`, “inactive”.
Regarding `C/C=C(/C(=C/C)c1ccc(OC(C)=O)cc1)c1ccc(OC(C)=O)cc1`, the Potency entry was “inactive”.
As for `O=C(CS(=O)Cc1ccco1)NC/C=C\COc1cc(CN2CCCCC2)ccn1` (stereo not given), the entry is “inactive”; as for `C[N+]1(C)CCC(OC(=O)C(O)(c2ccccc2)C2CCCC2)C1` (stereo not given), “inactive”.
As for `CCOC(=O)c1cc(=O)c2c(OCC(COc3cccc4oc(C(=O)OCC)cc(=O)c34)OC(=O)[C@@H](N)CCCCN)cccc2o1`, the entry is “inactive”; as for `Cc1nc(C2CCCCC2)c(-c2ccc(S(N)(=O)=O)c(F)c2)o1`, “inactive”.
As to `Oc1ccccc1-c1nnco1`, the Potency result is “inactive”.
Next, `CC(=O)O[C@@H]1CC2C3CCc4cc(OC(=O)c5ccccc5)ccc4C3CCC2(C)[C@H]1OC(C)=O` (stereo not given in full): “inactive”; `O=C(O)c1cn(C2CC2)c2cc(Cl)c(F)cc2c1=O`: “inactive”; `O=C1Nc2ccccc2C1(c1ccc(O)cc1)c1ccc(O)cc1`: “inactive”.
As for `CCCCCOc1ccc(C2SC(=O)NC2=O)cc1OCC` (stereo not given), the entry is “inactive”; as for `C[C@@H](O[C@H]1OCCN(Cc2n[nH]c(=O)[nH]2)[C@H]1c1ccc(F)cc1)c1cc(C(F)(F)F)cc(C(F)(F)F)c1`, “inactive”.
Consider `Cc1c(C)c2c(c(C)c1OC(=O)CCC(=O)OCCO)CC[C@@](C)(CCC[C@H](C)CCC[C@H](C)CCCC(C)C)O2`, for which the Potency result is “inactive”.
As for `CC(=O)c1ccc(O)c(C(N)=O)c1`, the Potency result was “inactive”.
Next, `Cc1ccc(-c2ccccc2C#N)cc1`: “inactive”; `CC(=O)Nc1ccn(C2COC(COC(=O)c3ccccc3)O2)c(=O)n1` (stereo not given): “inactive”; `COc1cc(OC)nc(O[C@H](C(=O)O)C(OC)(c2ccccc2)c2ccccc2)n1`: “inactive”.
As for `CC(C)=CCC/C(C)=C/CC/C(C)=C/C(=O)OCC(=O)[C@@]1(O)CC[C@H]2[C@@H]3CCC4=CC(=O)C=C[C@]4(C)[C@H]3[C@@H](O)C[C@@]21C`, the entry is “inactive”; as for `CC(C)(C)c1nnc(NS(=O)(=O)c2ccccc2)s1`, “inactive”.
